Only some compounds are listed: those with a hit (about 4.1% of all), similar ones and a draw of the others.
CFTR F508del cor: F508del CFTR correction, initial screen, CFBE line, single point | CFBE cells, YFP halide quenching; stimulated with forskolin plus potentiator P3; % fluorescence drop versus neutral controls | activity (quench increase), % at 7.58 µM | hit rate 0.36% among 350,000 | AID 720511, 2013;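 active = mean added fluorescence quench of at least 8% versus neutral control, with both replicates also reaching 8%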;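 also: cells transiently co-express mutant CFTR-F508del with the halide-sensitive YFP; corrector assay measuring rescue of mutant channel to the surface after 24 h compound exposure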
NSD2 inh: NSD2 histone methyltransferase inhibitors, primary screen, biochemical, AlphaScreen, single concentration, set 2; inhibition, % at 12.5 µM; NSD2 peptide methylation, 120 min; hit rate 0.54% among 310,000; AID 743445, 2014; in the data active = inhibition above about 50%
HIV Env fusion: inhibitors of HIV-1 Env-driven cell-cell fusion, primary screen, HeLa-JRFL effector, CEM21 target cells, luciferase; hit rate 1.1% among 360,000; inhibition, % at 12.3 µM;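 active = mean replicate inhibition score of at least 50 and every replicate individually at or above 50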
CASP6 VEID inh: human caspase-6 inhibitors, primary screen, biochemical, VEID-R110 fluorescence, single point, set 2; P55212; purified caspase-6, Z-VEID-R110 cleavage fluorescence; inhibition, % at 12.5 µM; hit rate 0.53% among 350,000; AID 686996, 2013;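 active = mean inhibition across replicates at least about 35%, with every replicate also reaching that limit, limit read from the data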
Target sequence (P55212 24-179 limits assumed): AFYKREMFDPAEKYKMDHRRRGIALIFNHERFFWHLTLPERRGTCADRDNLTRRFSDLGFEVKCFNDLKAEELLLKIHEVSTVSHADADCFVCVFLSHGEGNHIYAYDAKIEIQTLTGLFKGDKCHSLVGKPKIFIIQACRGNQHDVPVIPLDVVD
Target sequence (P55212 194-293 limits assumed): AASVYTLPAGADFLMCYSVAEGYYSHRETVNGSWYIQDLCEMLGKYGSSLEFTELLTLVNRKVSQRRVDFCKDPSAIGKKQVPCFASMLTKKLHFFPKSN
ALR H2O2 inh: inhibitors of human ALR sulfhydryl oxidase, primary screen, biochemical, H2O2 detection, HRP-luminol luminescence, single point | FAD-linked sulfhydryl oxidase ALR (Homo sapiens), P55789 | purified ALR, DTT oxidation | inhibition, % (no concentration beside the values) | hit rate 3.8% among 290,000 | AID 485317, 2010;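 active = mean replicate inhibition above about 79%, with every replicate also reaching it, limit read from the data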
Target sequence (P55789 whole entry, looked up): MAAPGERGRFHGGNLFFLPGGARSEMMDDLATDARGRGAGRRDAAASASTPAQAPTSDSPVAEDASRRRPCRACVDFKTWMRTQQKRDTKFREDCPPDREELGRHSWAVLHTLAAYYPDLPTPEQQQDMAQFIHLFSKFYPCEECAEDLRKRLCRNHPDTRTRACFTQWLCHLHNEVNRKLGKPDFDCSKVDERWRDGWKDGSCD
PglD DTNB: C. jejuni PglD acetyltransferase inhibitors, primary screen, biochemical, DTNB colorimetric, single point | purified PglD enzyme, DTNB colorimetric CoA detection | inhibition, % at 12.5 µM | hit rate 0.098% among 360,000; in the data active = inhibition above about 16%, passing the limit was not always enough
Hits are given with their value; – = inactive; ? = inconclusive; · = no result shown; [ ] = remark or other dose.

SMILES | CFTR F508del cor | NSD2 inh | HIV Env fusion | CASP6 VEID inh | ALR H2O2 inh | PglD DTNB
O=C(O)CCCC(=O)N1CCN(c2nc(-c3ccccc3)c3ccccc3n2)CC1 | – | · | – | – | 77 | –
Cc1ccc(C2=N/C(=C\c3coc4ccccc4c3=O)C(=O)O2)cc1 | – | – | – | 44 | · | ·
COc1cccc(NC(=O)CSc2ccccn2)c1 | · | – | – | · | 90 | –
CCCc1cc(=O)[nH]c(SCC(=O)N2CCN(c3ccccc3)CC2)n1 | – | – | · | – | – | –
O=C(CSc1nnc(-c2n[nH]c3ccccc23)n1-c1ccccc1)Nc1cccc(Cl)c1 | · | – | 70 | · | – | ·
Cc1noc(C)c1S(=O)(=O)N(C)C[C@@H]1Oc2ccc(NC(=O)Nc3ccccc3)cc2CC(=O)N([C@H](C)CO)C[C@H]1C | – | · | – | · | · | ·
CCOC(=O)C1CCN(S(=O)(=O)c2cccc(-c3cn4cc(C)ccc4n3)c2)CC1 | · | – | · | – | – | –
CN(C)C(=O)c1cc2c(c(-c3cccc(-c4ccccc4)c3)n1)[C@H](CCO)N([S@@](=O)C(C)(C)C)C2 | – | · | · | – | · | ·
N#Cc1ccc(OCC(=O)NCCCN2CCCC2=O)cc1 | – | – | · | – | · | –
S=C(c1c[nH]c2ccc(Br)cc12)N1CCOCC1 | – | – | – | – | 99 | ·
COc1ccc(NC2CS(=O)(=O)CC2NCc2ccco2)cc1 (stereo unspecified) | · | – | – | · | 99 | –
S=C(NC1CC1)N1CCN(c2ccc(Cl)cc2)CC1 | · | – | – | – | 98 | ·
CCCCC(=O)Nc1ccnc(-c2cccnc2)n1 | · | – | – | · | 85 | –
COc1ccc(-c2csc(NC(=O)CSc3nc(C)cs3)n2)cc1 | · | – | – | · | – | –
COc1ccc(/C=C2\CCCC(C(=O)C(F)(F)F)=C2O)cc1 | · | – | – | · | – | –
O=C(Nc1ccccc1)Nc1ccc(O)c2ccccc12 | · | – | · | · | 87 | ·
C[C@@H]1CN([C@@H](C)CO)S(=O)(=O)c2ccc(-c3cncnc3)cc2O[C@@H]1CN(C)C(=O)c1ccc2c(c1)OCO2 | – | · | – | – | · | –
CCOc1ccc(CSC2=NCCN2)cc1Cl | · | – | – | · | 100 | ·
COc1ccc(/C=C(/C#N)C(=O)Nc2ccc(O)cc2)cc1C(=O)O | – | – | – | – | 99 | ·
COc1ccc2c3c(n(C)c2c1)[C@@H](CO)N(CC1CC1)CC31CN(C(=O)c2ccccc2)C1 | – | · | · | · | · | ·
O=C(O)c1ccccc1N/N=C\c1ccnc2ccccc12 | · | – | · | · | · | ·
C[C@@H]1CN([C@H](C)CO)C(=O)Cc2cc(NC(=O)Cc3ccccc3)ccc2O[C@H]1CN(C)S(=O)(=O)c1ccccc1 | – | · | – | – | · | –
O=C1CCCc2cc(S(=O)(=O)N3CCC(C(=O)NCc4ccccc4)CC3)ccc2N1 | – | – | – | – | – | –
COc1cc(/C=N/NC(=O)C(=O)Nc2ccccn2)ccc1O | · | – | – | · | ? | –
NNC(=O)c1cccc(COc2ccccc2Br)c1 | · | – | – | · | 98 | –
SMILES | CFTR F508del cor | NSD2 inh | HIV Env fusion | CASP6 VEID inh | ALR H2O2 inh | PglD DTNB
COC(=O)[C@H]1[C@H](CO)[C@H]2Cn3c(ccc(-c4cccc(F)c4)c3=O)[C@H]2N1S(C)(=O)=O | · | · | · | – | · | –
CO[C@H]1CN(C)C(=O)c2ccc(NS(=O)(=O)c3ccccc3)cc2OC[C@@H](C)N(Cc2cccnc2)C[C@H]1C | – | · | – | – | · | –
C[C@@H]1CCCCO[C@@H](CN(C)S(=O)(=O)c2ccc(Cl)cc2)[C@@H](C)CN([C@@H](C)CO)C(=O)c2cc(NC(=O)Nc3ccc4c(c3)OCO4)ccc2O1 | – | · | – | – | · | –
c1csc(-c2csc3ncnc(NCCCN4CCOCC4)c23)c1 | · | – | 68.3 | · | – | –
CCc1nc2ccc(C(=O)N3CCC(C(N)=O)CC3)cc2nc1CC | · | – | · | · | · | ·
COc1ccc(NC(=O)Nc2cccc3c2O[C@@H](CN(C)Cc2ccccc2)[C@H](C)CN([C@H](C)CO)C3=O)cc1 | – | · | – | · | · | –
O=C(O)c1[nH]c2ccccc2c1-c1ccccc1 | · | – | · | · | 98 | –
COc1ccc2nc(C)cc(SCC(=O)N/N=C/c3cccc4ccccc34)c2c1 | · | – | – | · | – | –
CO[C@@H]1CN(C)C(=O)c2cc(NS(=O)(=O)c3ccc(Cl)cc3)ccc2OC[C@H](C)N(C)C[C@@H]1C | – | · | – | – | · | –
COCc1n[nH]c(=S)n1-c1ccccc1 | · | – | – | · | – | –
O=C(CN1CCc2ccccc21)NCc1ccc2c(c1)OCO2 | – | – | – | – | 99 | ·
COc1ccc(S(=O)(=O)N[C@@H]2CC[C@@H](CC(=O)NCCc3ccncc3)O[C@@H]2CO)cc1 | – | · | 58[16.7 µM] | – | · | –
Cc1noc(C)c1NC(=O)Nc1ccc2c(c1)C(=O)N([C@H](C)CO)C[C@@H](C)[C@@H](CN(C)C(=O)Nc1ccc3c(c1)OCO3)OCCCC[C@@H](C)O2 | – | · | – | – | · | –
COC(=O)Cc1c(C)nc2nc(NCc3cccc([N+](=O)[O-])c3)[nH]n2c1=O | · | – | – | · | 89 | –
COc1cc(/C=N/N2CCN(C3c4ccccc4-c4ccccc43)CC2)cc(OC)c1O | · | – | – | · | – | ·
CO[C@H]1CN(C)C(=O)c2cc(NC(=O)Nc3ccccc3)ccc2OC[C@@H](C)N(C(=O)Nc2c(C)noc2C)C[C@H]1C | – | · | · | 36 | · | –
CC(C)NC(=O)N[C@H]1CC[C@@H](CC(=O)NCCN2CCCC2)O[C@H]1CO | – | · | – | – | · | –
Cc1ccc(C)c(OCC(=O)Nc2c[nH]c(=O)[nH]c2=O)c1 | · | – | 57 | – | – | ·
COc1ccc(NC(=O)N(C)C[C@@H]2Oc3c(NS(=O)(=O)c4ccc(F)cc4)cccc3C(=O)N([C@H](C)CO)C[C@H]2C)cc1 | – | · | – | · | · | –
Cc1nc2ccccc2nc(C)c1=NOCc1cccc(Cl)c1 | – | · | 68.8 | – | · | –
N#CC(C(=O)Nc1ccccc1)=C1Nc2ccccc2N1 | · | – | – | · | 86 | –
CCc1ccc(CNC(=O)CC2C(=O)NCCN2Cc2ccccc2F)nc1 (stereo unspecified) | – | – | 56.0 | – | – | –

Screening results: PubChem BioAssay, Broad Institute
